Inconclusive results are not listed. The source made the active and inactive calls. Unless noted, the call rests on the fitted dose curve; in most records, active means well fitted curve in the direction sought with a large enough effect; inconclusive means small, poorly fitted or top-dose-only effect, or another doubt; inactive means no such curve, though single readings can be large; an effect the other way counts as inactive or inconclusive.
Experiments:
[1] = AP1 Signaling Pathway (AID 357; active means well fitted curve in either direction with a large enough effect, not every such curve was filed as active;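 further: ME-180 reporter cells stimulated with EGF at its EC50 level; on the % scale 0 is the no-effect control and ±100 the full control effect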); details: ME-180 AP-1-bla reporter, EGF-induced, beta-lactamase ratio, 5 h; at 7.69 µM (top of the series) unless noted
Procedure, shortened: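 AP-1-bla ME-180 cells, Opti-MEM + 0.5% dialyzed FBS, plated overnight 37 °C. Cpd titration + EC50 EGF, 5 h 37 °C. CCF4 2.5 h RT; ex 405, em 460/530 ratio → %activity, AC50.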

[2] = molecular target: Cytochrome P450 1A2 (Homo sapiens) (UniProt P05177); assay: p450-cyp1a2 (AID 410; calls by dose curve; further: potency means the concentration at half of the fitted maximal effect;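 on activity change, negative = inhibition: -100% = full effect of reference inhibitor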)
Cytochrome P450 1A2 (Homo sapiens), sequence (P05177 whole entry, looked up): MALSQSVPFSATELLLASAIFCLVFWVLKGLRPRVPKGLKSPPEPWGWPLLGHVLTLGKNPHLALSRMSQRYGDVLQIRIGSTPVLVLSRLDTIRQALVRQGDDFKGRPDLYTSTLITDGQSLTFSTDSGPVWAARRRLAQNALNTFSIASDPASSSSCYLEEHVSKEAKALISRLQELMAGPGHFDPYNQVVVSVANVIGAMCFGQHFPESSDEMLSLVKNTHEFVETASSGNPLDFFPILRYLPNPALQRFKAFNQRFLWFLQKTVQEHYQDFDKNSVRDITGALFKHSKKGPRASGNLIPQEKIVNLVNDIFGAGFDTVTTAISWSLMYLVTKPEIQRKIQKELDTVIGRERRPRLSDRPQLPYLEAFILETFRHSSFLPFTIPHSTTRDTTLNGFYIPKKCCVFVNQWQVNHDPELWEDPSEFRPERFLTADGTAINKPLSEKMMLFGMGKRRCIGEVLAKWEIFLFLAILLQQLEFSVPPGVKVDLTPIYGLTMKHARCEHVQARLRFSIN
Procedure, shortened: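 Human CYP1A2 (20nM) demethylated Luciferin-ME at its Km (100uM) in 100mM KPO4. After 10 min compound preincubation, NADPH regeneration ran the reaction 60 min at room temperature. Luciferin was read by luminescence, normalized to 57 uM furafylline.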

[3] = NFAT Signaling Pathway (AID 444; active means well fitted curve in either direction with a large enough effect, not every such curve was filed as active;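 further: carbachol stimulus at about its EC50 of 1 µM final; on the % scale 0 is the no-effect control and ±100 the full control effect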); details: Jurkat NFAT-bla M1, carbachol, beta-lactamase ratio, 5 h; at 7.69 µM (top of the series) unless noted
Procedure, shortened: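 Jurkat cells carrying an NFAT-driven β-lactamase reporter and co-transfected muscarinic M1 receptor were treated with compound plus carbachol (1 uM final, an EC50 level) for 5 h at 37 °C. CCF4 loading followed for 1 h at RT; 460/530 nm ratio gave %activity.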

[4] = molecular target: Glucocorticoid receptor (Homo sapiens) (UniProt P04150); assay: GR-GFP Redistribution (AID 450;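 active means compounds whose dose series gives a full or clear partial fitted curve of increased nuclear translocation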; further: potency means the concentration at half of the fitted maximal effect); details: U2OS GR-GFP nuclear translocation, laser cytometry, 2 h
Glucocorticoid receptor (Homo sapiens), sequence (P04150 whole entry, looked up, the tested form may be a part): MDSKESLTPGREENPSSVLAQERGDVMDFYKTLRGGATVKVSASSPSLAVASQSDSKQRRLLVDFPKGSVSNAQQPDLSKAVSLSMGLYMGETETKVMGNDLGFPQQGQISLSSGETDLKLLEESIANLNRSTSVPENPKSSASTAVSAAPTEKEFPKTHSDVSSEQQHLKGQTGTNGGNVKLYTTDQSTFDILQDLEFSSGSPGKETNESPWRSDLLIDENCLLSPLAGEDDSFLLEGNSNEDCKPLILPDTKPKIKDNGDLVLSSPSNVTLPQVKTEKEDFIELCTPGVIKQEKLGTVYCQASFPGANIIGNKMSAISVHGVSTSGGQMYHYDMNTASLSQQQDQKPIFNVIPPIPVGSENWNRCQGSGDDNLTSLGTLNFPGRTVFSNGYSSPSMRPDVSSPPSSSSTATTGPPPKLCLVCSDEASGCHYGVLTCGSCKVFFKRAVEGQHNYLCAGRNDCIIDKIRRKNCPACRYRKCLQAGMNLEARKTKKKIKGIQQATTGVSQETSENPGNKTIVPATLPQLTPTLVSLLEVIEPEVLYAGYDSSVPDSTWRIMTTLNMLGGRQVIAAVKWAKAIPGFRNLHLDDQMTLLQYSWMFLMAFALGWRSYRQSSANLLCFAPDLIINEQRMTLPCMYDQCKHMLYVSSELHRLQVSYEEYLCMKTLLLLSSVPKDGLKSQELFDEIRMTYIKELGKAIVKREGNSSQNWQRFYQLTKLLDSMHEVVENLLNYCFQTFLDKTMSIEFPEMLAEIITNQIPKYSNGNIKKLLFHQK

[5] = molecular target: Glucocorticoid receptor (Homo sapiens) (UniProt P04150); assay: GR-EFC Redistribution (AID 451; calls by dose curve; further: potency means the concentration at half of the fitted maximal effect); details: CHO-K1 GR-EFC translocation, beta-gal luminescence, 2 h
Procedure, shortened: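 CHO-K1 cells stably expressing nuclear-localized β-gal enzyme acceptor and GR fused C-terminally to the enzyme donor fragment; ligand-driven nuclear translocation restores β-gal by complementation. Compounds titrated up to 46 uM final, 2 h at 37 °C; luminescence read.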

[6] = molecular target: Mitogen-activated protein kinase 10 (Mus musculus) (UniProt Q61831); assay: JNK3 AlphaScreen Assay (AID 530; active means well fitted curve in either direction with a large enough effect, not every such curve was filed as active;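 further: kinase came from lysate of stimulated human HepG2 cells; signal reports phosphorylation of biotinylated GST-cJun 1-79 at Ser73 with 10 µM ATP; on the % scale 0 is the no-effect control and ±100 the full control effect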)
Procedure, shortened: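 JNK3 came from HepG2 lysates pre-activated with IL-1beta and TNF-alpha and phosphorylated biotinylated GST-cJun (1-79) at 10 uM ATP, pH 7.6, room temperature. Compounds were titrated. AlphaScreen signal used anti-phospho-cJun (Ser73) antibody.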

[7] = molecular target: 3',5'-cyclic-AMP phosphodiesterase 4B (Homo sapiens) (UniProt Q07343); assay: qHTS Assay for Inhibitors of PDE-IV (AID 607; active means well fitted activation curve with a large enough effect in the main read-out, with a control signal flat, not every such curve was filed as active; further: % of control where 0% means no effect)
3',5'-cyclic-AMP phosphodiesterase 4B (Homo sapiens), sequence (Q07343 whole entry, looked up): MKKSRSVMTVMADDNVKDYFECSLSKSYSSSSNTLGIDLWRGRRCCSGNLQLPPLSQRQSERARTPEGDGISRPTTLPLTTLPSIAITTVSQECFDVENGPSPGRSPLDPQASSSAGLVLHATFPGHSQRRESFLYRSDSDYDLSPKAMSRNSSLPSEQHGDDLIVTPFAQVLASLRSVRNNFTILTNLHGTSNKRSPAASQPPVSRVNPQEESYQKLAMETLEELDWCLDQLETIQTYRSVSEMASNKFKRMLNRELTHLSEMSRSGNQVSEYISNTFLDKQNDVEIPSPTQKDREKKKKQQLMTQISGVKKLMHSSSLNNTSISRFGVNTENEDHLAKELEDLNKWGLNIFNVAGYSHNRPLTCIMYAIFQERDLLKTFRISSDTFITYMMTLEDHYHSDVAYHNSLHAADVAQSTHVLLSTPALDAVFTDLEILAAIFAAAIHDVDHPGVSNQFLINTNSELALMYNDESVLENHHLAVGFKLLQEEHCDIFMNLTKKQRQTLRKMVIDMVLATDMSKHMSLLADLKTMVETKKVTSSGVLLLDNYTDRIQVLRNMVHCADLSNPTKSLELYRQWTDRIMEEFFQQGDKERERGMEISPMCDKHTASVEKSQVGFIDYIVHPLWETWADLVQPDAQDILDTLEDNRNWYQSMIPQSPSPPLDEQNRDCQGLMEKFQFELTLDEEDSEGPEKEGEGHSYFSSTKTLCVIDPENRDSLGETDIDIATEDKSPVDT
Procedure, shortened: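 Live HEK293 cells with a modified cyclic nucleotide-gated (CNG) channel report intracellular cAMP via membrane-potential dye fluorescence (ex 535/em 590 nm). Endogenous PDE-IV was targeted. Compounds were tested at up to 22.9 uM final; RO 20-1724 100 uM served as control.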

[8] = molecular target: Guanine nucleotide-binding protein G(i) subunit alpha-1 (Homo sapiens) (UniProt P63096); assay: qHTS Assay for Inhibitors of RGS12 GoLoco Motif Activity (Green Fluorophore) (AID 879);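 further: 0% = labeled peptide with Gαi1 and full inhibition = labeled peptide alone without protein; negative values mean loss of peptide binding seen as reduced polarization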
Guanine nucleotide-binding protein G(i) subunit alpha-1 (Homo sapiens), sequence (P63096 whole entry, looked up): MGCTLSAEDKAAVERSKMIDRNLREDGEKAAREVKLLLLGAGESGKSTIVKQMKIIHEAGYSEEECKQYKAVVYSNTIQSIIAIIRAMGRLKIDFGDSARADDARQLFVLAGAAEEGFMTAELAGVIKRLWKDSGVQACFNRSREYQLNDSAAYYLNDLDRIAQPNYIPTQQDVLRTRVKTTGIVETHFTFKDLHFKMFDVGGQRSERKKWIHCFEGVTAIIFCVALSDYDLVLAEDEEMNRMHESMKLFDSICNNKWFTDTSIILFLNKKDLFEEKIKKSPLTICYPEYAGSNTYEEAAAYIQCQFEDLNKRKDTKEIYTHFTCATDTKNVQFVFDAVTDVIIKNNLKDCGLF
Procedure, shortened: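 Fluorescence polarization assay: 50 nM Gαi1 with 10 nM FITC-labeled RGS12 GoLoco peptide in 10 mM Tris pH 7.5, 150 mM NaCl, 0.1 mM GDP, 0.05% NP40, 10 min at room temperature with compound.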

[9] = molecular target: Cytochrome P450 2C9 (Homo sapiens) (UniProt P11712); assay: qHTS Assay for Inhibitors and Substrates of Cytochrome P450 2C9 (AID 883); further: on the % scale 0 is the no-effect control and ±100 the full control effect; nearly all actives have a fitted effect of over 60% in size
Procedure, shortened: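 CYP2C9 deoxyluciferin hydroxylation, 37C, 60 min with NADPH regeneration; 10nM enzyme, 100uM Luciferin-H (KM). Glo detection reagent stopped reaction; luminescence normalized to sulphaphenazole (57uM) full inhibition.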

[10] = molecular target: Cytochrome P450 3A4 (Homo sapiens) (UniProt P08684); assay: qHTS Assay for Activators of Cytochrome P450 3A4 (AID 885); further: nearly all actives have a fitted effect of over 65% in size
Procedure, shortened: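 Quantitative HTS format: compounds preincubated with 20nM human CYP3A4 and Luciferin-PPXE substrate at KM, reaction started by NADPH regeneration, stopped after 60 min, luciferase luminescence read 20 min later.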

[11] = qHTS Assay for Identification of Small Molecule Agonists for Thrombopoietin (TPO) Signaling Pathway (AID 917); further: on the % scale 0 is the no-effect control and ±100 the full control effect
Procedure, shortened: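 Activators of TPO signaling were sought in murine Ba/F3 cells transfected with the human receptor, using a luciferase gene driven by the Glycoprotein IIb promoter; 24-hr compound exposure at 37 C alongside 26 pM TPO, in IL-3-free medium.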

[12] = molecular target: Muscarinic acetylcholine receptor M1 (Rattus norvegicus) (UniProt P08482); assay: qHTS Assay for Antagonists of Acetylcholine Muscarinic M1 Receptor: Kinetic Measurement of Intracellular Calcium Response (AID 943); further: potency means the concentration at half of the fitted maximal effect; nearly all actives have a fitted effect of over 75% in size
Muscarinic acetylcholine receptor M1 (Rattus norvegicus), sequence (P08482 whole entry, looked up): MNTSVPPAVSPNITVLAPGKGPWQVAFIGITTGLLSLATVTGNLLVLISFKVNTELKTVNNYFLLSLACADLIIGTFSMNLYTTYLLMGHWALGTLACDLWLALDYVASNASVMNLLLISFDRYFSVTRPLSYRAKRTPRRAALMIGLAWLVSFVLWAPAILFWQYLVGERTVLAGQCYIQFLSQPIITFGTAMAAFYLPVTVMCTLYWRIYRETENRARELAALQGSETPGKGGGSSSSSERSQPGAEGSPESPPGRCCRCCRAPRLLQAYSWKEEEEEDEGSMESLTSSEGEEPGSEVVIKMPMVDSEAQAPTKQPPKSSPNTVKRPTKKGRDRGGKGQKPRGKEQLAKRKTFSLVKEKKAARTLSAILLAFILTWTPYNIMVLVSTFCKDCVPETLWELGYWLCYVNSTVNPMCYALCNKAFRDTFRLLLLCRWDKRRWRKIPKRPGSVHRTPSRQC
Procedure, shortened: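 CHO cells stably expressing rat M1 were loaded with no-wash Fluo-4 dye for 1 h at 37C, pre-incubated 10 min with compound, then challenged with EC80 carbachol (100 nM final); kinetic calcium read 4 min, peak/basal ratio.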

[13] = molecular target: Pyruvate kinase (Leishmania mexicana) (UniProt Q27686); assay: qHTS Validation Assay for Inhibitors of Leishmania Mexicana Pyruvate Kinase (AID 945);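 further: 0% = DMSO only neutral control wells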
Pyruvate kinase (Leishmania mexicana), sequence (Q27686 2-499 E452W): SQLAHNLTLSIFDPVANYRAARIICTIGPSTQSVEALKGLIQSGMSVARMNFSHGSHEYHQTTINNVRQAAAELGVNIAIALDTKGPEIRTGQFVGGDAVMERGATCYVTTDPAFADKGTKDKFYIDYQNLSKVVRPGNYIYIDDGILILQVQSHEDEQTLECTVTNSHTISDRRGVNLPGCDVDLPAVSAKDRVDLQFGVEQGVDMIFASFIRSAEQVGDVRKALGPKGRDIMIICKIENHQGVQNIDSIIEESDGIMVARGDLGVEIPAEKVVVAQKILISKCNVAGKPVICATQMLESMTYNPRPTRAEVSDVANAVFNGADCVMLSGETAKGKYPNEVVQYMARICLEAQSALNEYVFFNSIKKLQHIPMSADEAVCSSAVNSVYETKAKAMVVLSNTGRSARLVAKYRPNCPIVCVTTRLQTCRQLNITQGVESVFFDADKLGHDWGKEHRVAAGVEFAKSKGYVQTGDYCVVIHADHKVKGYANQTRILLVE
Procedure, shortened: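 qHTS eight-point titrations against 0.2 nM LmPYK (E451W) in imidazole buffer pH 7.2 with 0.5 mM PEP, 0.1 mM ADP; 1 h, room temperature. Readout: PKLight luminescence, normalized to neutral DMSO wells.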

[14] = molecular target: Pyruvate kinase PKM (Homo sapiens) (UniProt P14618); assay: qHTS Assay for Activators of Human Muscle Pyruvate Kinase (AID 954; active means well fitted curve in the direction sought with a large enough effect, not every such curve was filed as active;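 further: 0% = uninhibited enzyme and -100% = no enzyme or full thiadiazolimine inhibition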)
Pyruvate kinase PKM (Homo sapiens), sequence (P14618 whole entry, looked up): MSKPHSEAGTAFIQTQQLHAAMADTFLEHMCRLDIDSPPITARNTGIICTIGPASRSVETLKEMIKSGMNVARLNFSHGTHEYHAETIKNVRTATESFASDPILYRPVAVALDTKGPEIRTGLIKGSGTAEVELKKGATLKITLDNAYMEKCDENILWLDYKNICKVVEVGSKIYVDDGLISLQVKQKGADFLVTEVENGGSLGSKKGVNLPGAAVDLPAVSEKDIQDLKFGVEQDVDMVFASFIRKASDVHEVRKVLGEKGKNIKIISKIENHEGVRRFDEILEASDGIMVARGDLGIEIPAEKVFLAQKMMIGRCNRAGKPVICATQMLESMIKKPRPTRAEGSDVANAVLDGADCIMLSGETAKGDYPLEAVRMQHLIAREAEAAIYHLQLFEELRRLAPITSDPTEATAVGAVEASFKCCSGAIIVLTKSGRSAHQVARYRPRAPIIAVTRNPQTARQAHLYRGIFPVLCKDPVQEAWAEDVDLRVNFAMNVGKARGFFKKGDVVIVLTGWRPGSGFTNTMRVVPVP
Procedure, shortened: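 Enzyme was run at intermediate activity so both inhibitors and activators could be detected. ATP formed from ADP and PEP by 0.1 nM human PKM2 during a 1 h room-temperature incubation was quantified by coupled luciferase luminescence.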

[15] = molecular target: Alpha-galactosidase A (Homo sapiens) (UniProt P06280); assay: Counterscreen for Glucocerebrosidase Inhibitors: qHTS Assay for Human alpha-Galactosidase at pH 4.5 (AID 992); further: 0% is about no effect
Alpha-galactosidase A (Homo sapiens), sequence (P06280 whole entry, looked up): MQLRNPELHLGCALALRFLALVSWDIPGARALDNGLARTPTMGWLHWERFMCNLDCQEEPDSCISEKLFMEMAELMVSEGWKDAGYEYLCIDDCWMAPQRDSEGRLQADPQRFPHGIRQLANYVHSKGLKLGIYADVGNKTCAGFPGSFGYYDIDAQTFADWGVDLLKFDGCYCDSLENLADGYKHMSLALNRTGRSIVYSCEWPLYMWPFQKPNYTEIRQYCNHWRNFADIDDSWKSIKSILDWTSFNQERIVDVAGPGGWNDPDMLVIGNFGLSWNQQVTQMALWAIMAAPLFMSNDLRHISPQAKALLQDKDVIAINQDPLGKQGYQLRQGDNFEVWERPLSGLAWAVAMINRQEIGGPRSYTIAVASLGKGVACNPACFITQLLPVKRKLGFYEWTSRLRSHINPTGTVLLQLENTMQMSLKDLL
Procedure, shortened: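 Read-out is 4-methylumbelliferone fluorescence (365 nm excitation, 440 nm emission) after a pH 10 NaOH/glycine stop. Reactions held 2 nM enzyme and 80 uM substrate at pH 4.5 for 20 min at room temperature.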

[16] = molecular target: alpha-glucosidase (Oryza sativa, rice) (UniProt Q653V4); assay: Counterscreen for Glucocerebrosidase Inhibitors: qHTS Assay for Rice alpha-Glucosidase at pH 5.0 (AID 997);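 further: 0% = full activity with enzyme and -100% = basal without enzyme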
Procedure, shortened: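 Rice alpha-glucosidase (4 nM final) with 400 uM 4-methylumbelliferyl-alpha-D-glucopyranoside in citrate buffer pH 5.0, 20 min at room temperature, stopped at pH 10; fluorescence 365/440 nm, compounds 0.7 nM–77 uM, AC50 from Hill fits.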

[17] = Stat Signaling Pathway (AID 446; active means well fitted curve in either direction with a large enough effect, not every such curve was filed as active); details: ME-180 (cervical carcinoma) SIE beta-lactamase reporter, IL-6 stimulated, 5 h; at 7.69 µM (top of the series) unless noted
Procedure, shortened: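 IL-6/STAT signaling read in ME-180 cells via an SIE beta-lactamase reporter. Stimulus was 40 pM IL-6 (its AC50) for 5 hrs, so both activation and inhibition register.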

[18] = molecular target: Cytochrome P450 2C19 (Homo sapiens) (UniProt P33261); assay: qHTS Assay for Inhibitors and Substrates of Cytochrome P450 2C19 (AID 899); further: on the % scale 0 is the no-effect control and ±100 the full control effect; nearly all actives have a fitted effect of over 60% in size
Cytochrome P450 2C19 (Homo sapiens), sequence (P33261 whole entry, looked up): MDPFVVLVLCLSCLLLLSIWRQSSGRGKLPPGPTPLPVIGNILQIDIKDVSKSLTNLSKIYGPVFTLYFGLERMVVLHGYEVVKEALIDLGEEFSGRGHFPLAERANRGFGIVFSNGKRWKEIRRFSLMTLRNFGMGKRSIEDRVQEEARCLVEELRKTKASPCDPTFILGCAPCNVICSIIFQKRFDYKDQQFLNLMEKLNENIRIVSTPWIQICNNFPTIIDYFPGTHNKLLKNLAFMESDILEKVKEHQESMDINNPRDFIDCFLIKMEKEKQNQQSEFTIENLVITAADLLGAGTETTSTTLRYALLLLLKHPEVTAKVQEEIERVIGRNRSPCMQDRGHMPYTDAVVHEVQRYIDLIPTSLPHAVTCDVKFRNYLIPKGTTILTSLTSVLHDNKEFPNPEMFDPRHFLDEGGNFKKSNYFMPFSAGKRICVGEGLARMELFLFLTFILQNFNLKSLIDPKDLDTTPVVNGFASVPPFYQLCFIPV
Procedure, shortened: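 In 50mM KPO4, the reaction held 5nM enzyme and KM-level (10uM) Luciferin-H EGE; it ran 60 min at 37C after NADPH regeneration and a 10 min compound preincubation. Luminescence values were scaled to 57uM ketoconazole as complete inhibition.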

[19] = molecular target: Muscarinic acetylcholine receptor M1 (Rattus norvegicus) (UniProt P08482); assay: qHTS Assay for Antagonists of Acetylcholine Muscarinic M1 Receptor: Measurement of IP-One Response (AID 944); further: nearly all actives have a fitted effect of over 75% in size
Procedure, shortened: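 CHO cells expressing rat M1 receptor, recovered overnight, were pre-incubated 10 min with compound, then stimulated 30 min with carbachol at EC80 (200 nM) in LiCl-containing buffer, pH 7.4. IP1 accumulation was read by HTRF (620/665 nm).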

[20] = qHTS Assay for Identification of Small Molecule Antagonists for NFkB Signaling Pathway (AID 895; active means well fitted inhibition curve with a large enough effect in the signal ratio, with a control signal flat, not every such curve was filed as active; the % refers to the signal ratio; further: on the % scale 0 is the no-effect control and ±100 the full control effect)
Procedure, shortened: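 NFkB-bla ME-180 cervical carcinoma cells with beta-lactamase reporter under NFkB response element; compounds added, then TNF alpha at 10 pM final (EC50), 5 h at 37 C. LiveBLAzer substrate 2 h, room temperature; emission 460/530 nm at 405 nm excitation.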

CCCCCCCCCCCCCCCC(=O)NC[C@@H](COP(=O)([O-])OCC[N+](C)(C)C)OCC
inactive: activity change, negative = inhibition [1] -23.3% [at 38 µM] | Potency [2] | Potency [4] > 46 µM | Potency [5] > 46 µM | Potency [6] | Potency [7] | outcome [8] | Potency [9] | Potency [10] | outcome [11] | outcome [13] | outcome [14] | outcome [15] | Potency [16]
active: activity change, negative = inhibition [3] 16.7% [at 38 µM] | Potency [12] 11.2 µM

COc1cc2c3cc1Oc1cc(ccc1O)C[C@@H]1c4c(cc(OC)c(O)c4Oc4ccc(cc4)C[C@H]3[N+](C)(C)CC2)CC[N+]1(C)C
inactive: activity change, negative = inhibition [1] 5.87% | Potency [2] | activity change, negative = inhibition [3] 0.638% | activity, negative = inhibition [17] 21.4% | Potency [6] | Potency [7] | Potency [18]

COC(=O)[C@@H]1[C@H]2C[C@H]3c4[nH]c5cc(OC)ccc5c4CCN3C[C@@H]2C[C@@H](OC(=O)c2cc(OC)c(OC)c(OC)c2)[C@@H]1OC
inactive: activity change, negative = inhibition [1] -23.7% [at 38 µM] | activity change, negative = inhibition [3] 3.19% [at 38 µM] | Potency [4] > 46 µM | Potency [5] > 46 µM | Potency [6] | Potency [7] | Potency [9] | Potency [18]
active: Potency [2] 15.8 µM

CN1[C@@H]2CC[C@H]1CC(NC(=O)c1nn(C)c3ccccc13)C2 (stereo partly specified)
inactive: activity change, negative = inhibition [1] -1.02% [at 38 µM] | Potency [2] | activity change, negative = inhibition [3] -9.68% [at 38 µM] | Potency [4] > 46 µM | Potency [5] > 46 µM | Potency [6] | Potency [7] | outcome [8] | outcome [11] | Potency [19] | outcome [13] | outcome [14] | Potency [16]

NC(=O)c1ncn([C@@H]2O[C@@H](CO)[C@@H](O)[C@H]2O)c1O
inactive: activity change, negative = inhibition [1] 15.7% [at 38 µM] | Potency [2] | activity change, negative = inhibition [3] 2.24% [at 38 µM] | activity, negative = inhibition [17] 3.38% [at 38 µM] | Potency [5] > 46 µM | Potency [6] | Potency [7] | outcome [8] | outcome [11] | outcome [13] | outcome [14] | outcome [15] | Potency [16]

Nc1c2c(nc3ccccc13)CCC[C@H]2O
inactive: activity change, negative = inhibition [1] 1.75% [at 38 µM] | activity change, negative = inhibition [3] 0.441% [at 38 µM] | Potency [4] > 46 µM | Potency [5] > 46 µM | Potency [6] | Potency [7] | outcome [8] | Potency [9] | Potency [20] | outcome [11] | Potency [19] | outcome [14] | outcome [15] | Potency [16]
active: Potency [2] 10 µM

C[C@@]12CCC(=O)C=C1CC[C@H]1[C@H]3CC[C@](O)(C(=O)CO)[C@]3(C)CC[C@@H]12
active: Potency [4] 0.114 µM
inactive: activity change, negative = inhibition [1] 16% [at 38 µM] | Potency [2] | activity change, negative = inhibition [3] -2.8% [at 38 µM] | activity, negative = inhibition [17] -40.3% [at 38 µM] | Potency [6] | Potency [7] | Potency [9]
